Experimental data taken from PubChem BioAssay AID493131 (Broad Institute, 2011).
The campaign covered roughly 340,000 compounds. About 3,300 (0.97%) were called active. The list comes from a sample in which actives are over-represented; it also holds similar structures and randomly drawn compounds. A number with no mark means an inactive call.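 Rule for the calls: active = mean activation above about 17%, with every replicate also reaching it (limit read from the data, passing the limit was not always enough); inconclusive = only one of the two conditions met; inactive = the rest.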

molecular target: Protein FosB (Mus musculus) (UniProt P13346); assay: enhancers of mouse delta FosB DNA binding – biochemical, fluorescence polarization, TAMRA-CDK5 oligo, single point, primary screen (AID 493131); settings: purified delta FosB, at 25 µM, hits give high values, percent of positive-control signal above neutral wells;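 note: fluorescence polarization rise as delta FosB binds a TAMRA Cdk5 AP-1 oligo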
Sequence (P13346 whole entry, looked up): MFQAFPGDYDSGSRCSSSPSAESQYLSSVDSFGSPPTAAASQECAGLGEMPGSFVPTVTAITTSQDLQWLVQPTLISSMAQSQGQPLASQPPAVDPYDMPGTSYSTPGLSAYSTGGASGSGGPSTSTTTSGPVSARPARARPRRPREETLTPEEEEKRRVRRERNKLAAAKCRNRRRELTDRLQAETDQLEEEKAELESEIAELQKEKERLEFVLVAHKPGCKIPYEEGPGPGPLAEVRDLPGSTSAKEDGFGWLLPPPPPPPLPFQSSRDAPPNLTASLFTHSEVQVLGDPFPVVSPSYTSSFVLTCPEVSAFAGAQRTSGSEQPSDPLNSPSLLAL

SMILES	activation
CC(C)Sc1nc(N)nc2c1ncn2C1OC(CO)C(O)C1O (centres undefined)	-4.1%
CC1(C(=O)O)CCC(C(=O)Nc2ccc(Cl)c(Cl)c2)C1(C)C (centres undefined)	-5.56%
O=C(Nc1cccnc1Cl)c1cc(-c2ccccc2O)on1	64.8% (active)
CC(C)c1c(C(=O)N/N=C/c2ccc(-c3ccccc3)cc2)nnn1-c1nonc1N	-2.45%
CCOc1ccc(NC(=O)c2ccc(CSc3nnnn3C)cc2)cc1	-3.33%
COc1cccc(N2CC(NS(=O)(=O)c3cccs3)CC2=O)c1 (centres undefined)	0.171%
COc1ccc(C2=Nc3cc(C)ccc3OC2)cc1	-10.5%
Cc1nnc(NC(=O)C(c2ccccc2)c2ccccc2)s1	-0.437%
CCn1cc(C(=O)OCC(=O)Nc2cccc(C)c2)c(=O)c2ccc(C)nc21	-9.83%
Nc1nc(NCCCN2CCOCC2)nc(Nc2ccccc2)c1[N+](=O)[O-]	4.67%
COc1ccc(OC)c(-n2c(=S)[nH]c3cc(C(=O)N4CCCCC4)ccc3c2=O)c1	0.446%
O=C(Nc1ccc(S(=O)(=O)N2CCc3ccccc3C2)cc1)c1ccccc1	25.5% (active)
Cc1ccc(NC(=O)C(CC(=O)O)C2CCCO2)c(C)c1 (centres undefined)	-0.253%
Cc1ccc(OCc2cc(C(=O)N(C)CCn3ccnc3C)no2)cc1C	-7.77%
COc1ccc(C)cc1NC(=O)CSc1ccc(Cl)cc1	-7.74%
COc1cccc(CNC(=O)c2cccnc2Sc2ccc(Cl)cc2)c1	-12%
O=C(Nc1ccccc1)C1CC(=O)n2c(nc3ccccc32)N1 (centres undefined)	12%
C#CCOCCOCCOCCNc1nc(N2CCN(C(=O)C([C@@H](C)O)n3cc([C@@H](N)CCCCN)nn3)CC2)nc(N2CCN(C(=O)[C@H](CCCCN)n3cc(CN)nn3)CC2)n1 (some centres undefined)	31.3% (active)
CC(C)=C1C2CCC1C1C(=O)N(NC(=O)c3ccco3)C(=O)C21 (centres undefined)	5.44%
COc1cc(/C=C/C(=O)Nc2ccc(OC)c(S(=O)(=O)N3CCOCC3)c2)ccc1OCC#N	-6.09%
Cc1ccc2nc(N(CCN(C)C)C(=O)C3=COCCO3)sc2c1	-2.06%
COc1cccc(NC(=O)Cn2c3ccccc3c3nc4n(c(=O)c32)CCS4)c1	10.7%
Cc1cc(NC(=O)CSc2nc3cc(Cl)ccc3c(=O)n2Cc2ccco2)no1	41.2% (active)
COc1ccc2nc(/N=C(\N)NC(=O)Nc3ccccc3)nc(C)c2c1	52.1% (active)
COc1ccc(C(=O)Nc2cccc(S(C)(=O)=O)c2)cc1	-0.053%
COc1ccc(Cn2c(=S)[nH]c3cc(C(=O)NCCCN4CCOCC4)ccc3c2=O)cc1	-7.8%
NC(=O)Nc1ccc(C(=O)OCC(=O)NC2CCCc3ccccc32)cc1 (centres undefined)	0.99%

SMILES	activation
COc1ccccc1CNC(=O)Cn1c(=O)oc2cc(Cl)ccc21	46.6% (active)
Nc1ccc(C(=O)OCC(=O)NC2CCS(=O)(=O)C2)cc1[N+](=O)[O-] (centres undefined)	-1.21%
CCN1CCN(c2nc(Nc3cccc(F)c3)nc(N)c2[N+](=O)[O-])CC1	10.8%
COc1ccccc1-n1c(=S)[nH]c2c(sc(=S)n2-c2ccc(C)cc2C)c1=O	-9.95%
CCCc1nc2c([nH]1)C(c1cccnc1)C(C#N)=C(N)O2 (centres undefined)	-0.0522%
CN(C)NC(=O)C(NC(=O)c1ccc(N)cc1)C12CC3CC(CC(C3)C1)C2 (centres undefined)	-3.81%
Cc1nn(Cc2ccc(Cl)cc2)c(Cl)c1/C=N/NC(=O)CNc1ccccc1F	20.3% (active)
Nc1nc(SCC(=O)Nc2cc(C(F)(F)F)ccc2Cl)[nH]c(=O)c1NC(=O)c1ccco1	48.3% (active)
COc1ccc(Cn2c(=S)[nH]c3cc(C(=O)N4CCCCC4)ccc3c2=O)cc1	67.5% (active)
CC(C)NS(=O)(=O)c1ccc(OCC(=O)Nc2ccc3c(c2)OCCO3)cc1	-10.5%
Oc1ccc(C2Nc3cccc4cccc(c34)N2)cc1	58.9% (active)
C/C(CC(=O)Nc1cccc(C(F)(F)F)c1)=N\NC(=O)C(=O)NCC(C)C	-12.7%
COc1ccc([N+](=O)[O-])cc1N(CC(O)Cn1nnc2ccccc21)S(=O)(=O)c1ccc(C)cc1 (centres undefined)	-8.08%
CC1(C)CC(=O)CC2(C1)NCC(c1ccccc1Cl)c1c2[nH]c2ccccc12 (centres undefined)	-13.7%
O=C(CCN1CCc2ccccc2C(O)(c2ccccc2)C1)c1ccc2c(c1)OCCO2 (centres undefined)	1.68%
O=C(COc1coc(CN2CCN(c3ccccc3F)CC2)cc1=O)N1CCc2ccccc21	21.9% (active)
CNc1nc(SC)nc(N(C#N)CC(=O)OC)n1	0.989%
O=C(Cc1ccc(-n2c(=O)c3sccc3n(Cc3ccc(F)cc3)c2=O)cc1)NCc1ccco1	20.9% (active)
CCOC(=O)Cc1csc(SCC(=O)NC(C)C23CC4CC(CC(C4)C2)C3)n1 (centres undefined)	-21%
COc1ccc(C2C(C(=O)Nc3ccccc3OC)=C(C)Nc3nnnn32)c(OC)c1 (centres undefined)	-2.93%
C=CCn1c(=O)n(C)c2c(=O)n(C)c(=O)n(C)c21	-1.42%
CCCCOc1ccc(CON(C(C)=O)C(C)=O)cc1Cl	-3.14%
CCC(=O)NC(Nc1cc(C)ccn1)(C(F)(F)F)C(F)(F)F	-2.53%
CN(CC(=O)Nc1ccc(Cl)cc1)C(=O)c1ccc(COc2ccccc2)cc1	-1.5%
COC(=O)CC1=NN(c2nc(C)cc(C)n2)C(=O)C1	0.664%
O=C(Nc1ccc(C(=O)NCc2ccccc2Cl)cc1)C1=CSCCO1	-4.85%
Cc1ccc(-c2nc(CS(=O)CC(=O)N3CCN(c4ncccn4)CC3)c(C)o2)cc1 (centres undefined)	-11.3%

SMILES	activation
COc1ccc(C(=O)n2nc(C)c(Br)c2C)cc1OC	3.74%
C[N+](C)(CCCCCC[N+](C)(C)CCCN1C(=O)c2cccc3cccc(c23)C1=O)CCCN1C(=O)c2cccc3cccc(c23)C1=O	85% (active)
COc1ccc(C(=O)C2CCCN(S(=O)(=O)c3cccc(C)c3)C2)c(C)c1 (centres undefined)	-8.61%
CCCC(=O)N(CCN1CCOCC1)c1nc2ccc(OCC)cc2s1	1.55%
c1ccc(C2=Nc3cccc4cccc(c34)N2)cc1	28.1% (active)
CCN(CC)CCCNC(=S)N(CCO)Cc1cc2cc3c(cc2[nH]c1=O)OCO3	-3.62%
CC(NC(=O)COC(=O)CCC(=O)c1ccc(Cl)cc1)c1ccccc1 (centres undefined)	-9.29%
COC(=O)c1ccc2c(c1)S(=O)(=O)NC(=NCCCN1CCOCC1)S2	0.881%
O=C(CCCn1c(=O)[nH]c2cc(Cl)ccc2c1=O)NCCN1CCN(c2ccccc2)CC1	-5.22%
O=c1c2ccccc2oc2nc3n(c(=O)c12)CCCS3	-28.8%
CC(Sc1nnnn1C1CCCCC1)C(=O)O (centres undefined)	1.4%
CCOC(=O)CCC(NC(=O)c1ccc(CNc2nc3cc(C(F)(F)F)ccc3nc2C(=O)OCC)cc1)C(=O)OCC (centres undefined)	-4.97%
CN(Cc1cccs1)C(=O)Cc1c[nH]c2ccccc12	0.954%
O=C1/C(=C/c2coc3ccc(O)cc3c2=O)SC(=S)N1c1ccccc1	45.3% (active)
O=C(COc1coc(CN2CCN(c3ccccc3)CC2)cc1=O)N1CCc2ccccc21	-7.12%
O=C(Nc1nnc(C2COc3ccccc3O2)o1)c1ccc(F)cc1 (centres undefined)	1.05%
Cc1ccc(-c2cc(C(=O)N/N=C/C=C/c3ccccc3)n[nH]2)o1	23.5% (active)
COC(=O)CN1C(=O)N/C(=C/c2ccc(OC)c(C)c2OC)C1=O	-0.812%
O=C(Nc1ccc2cn[nH]c2c1)c1ccc(S(=O)(=O)N2CCOCC2)cc1	-7.23%
Cc1nn(CC(=O)N2CCCCC2)c(=O)c2nn(-c3ccccc3)c(C)c12	-5.62%
CCSc1ccccc1C(=O)Nc1ccc2c(c1)OCO2	0.935%
O=C(NCc1ccc2c(c1)OCO2)c1c(-c2ccsc2)sc2ccccc12	-2.79%
CCN(CC)CCNC(=O)c1sc2ncn(CC(=O)Nc3ccc(C)c(Cl)c3)c(=O)c2c1C	-141%
COC(=O)c1ccc(C2C(Oc3ccccc3C)C(=O)N2CCc2ccc(OC)c(OC)c2)cc1 (centres undefined)	-14.8%
CC(=O)N1CC(=O)N(CC(=O)Nc2ccc(Br)cc2)C1=S	-0.232%
